Rce1 inh – yeast Rce1p protease inhibitors, primary screen, biochemical, fluorescence, cell-free homogeneous; yeast membranes, quenched prenylated peptide cleavage fluorescence; actives 0.27% (n = 290,000); calls only; CAAX prenyl protease 2 (Saccharomyces cerevisiae (strain ATCC 204508 / S288c)), Q03530;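 active = fall in fluorescence gain of 50% or more versus controls, with final raw signal at or below 3038400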;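 also: plate controls were neutral control wells for no effect and wells lacking membranes for full effect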
DNA FID counter – compounds displacing fluorescent DNA intercalator, primary screen, artefact control for HCV NS3 helicase inhibitor project, biochemical, FID fluorescence; DNA fluorescent intercalator displacement; inhibition, % at 7.9 µM; actives 0.17% (n = 290,000); AID 1845, 2009; in the data active = inhibition above about 37%;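 also: 0% = vehicle and 100% = reference compound; higher means more ethidium bromide displaced from hairpin DNA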
PfM18AAP inh – PfM18AAP inhibitors, malaria aminopeptidase, primary screen, biochemical, QFRET, recombinant enzyme. actives 1.2% (n = 290,000). H-Glu-NHMec fluorogenic cleavage. inhibition, % at 7.35 µM. M18 aspartyl aminopeptidase (Plasmodium falciparum 3D7). AID 1822, 2009;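 active = inhibition above the campaign mean inhibition over all tested compounds plus 3 SD, cut at about 28% in these data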;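 also: 0% = plate median of test compound wells and 100% = 2 mM ZnCl2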
Kir21 inh – inhibitors of mouse Kir2.1 inward-rectifier potassium channel | Inward rectifier potassium channel 2 (Mus musculus), P35561 | HEK293-Kir2.1, FluxOR thallium flux fluorescence; active compounds read low | B-score at 10 µM | actives 0.85% (n = 310,000);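 active = fluorescence ratio B-score at or below minus 3 SD of library scores, with starting-brightness B-score within 2 SD, cut at about -4.2 in these data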;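 also: channel flux triggered by added potassium and thallium sulfate stimulus; B-score of peak minus minimum fluorescence over baseline after thallium stimulus; more negative B-score means stronger Kir2.1 block with less thallium influx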
Target sequence (P35561 whole entry, looked up): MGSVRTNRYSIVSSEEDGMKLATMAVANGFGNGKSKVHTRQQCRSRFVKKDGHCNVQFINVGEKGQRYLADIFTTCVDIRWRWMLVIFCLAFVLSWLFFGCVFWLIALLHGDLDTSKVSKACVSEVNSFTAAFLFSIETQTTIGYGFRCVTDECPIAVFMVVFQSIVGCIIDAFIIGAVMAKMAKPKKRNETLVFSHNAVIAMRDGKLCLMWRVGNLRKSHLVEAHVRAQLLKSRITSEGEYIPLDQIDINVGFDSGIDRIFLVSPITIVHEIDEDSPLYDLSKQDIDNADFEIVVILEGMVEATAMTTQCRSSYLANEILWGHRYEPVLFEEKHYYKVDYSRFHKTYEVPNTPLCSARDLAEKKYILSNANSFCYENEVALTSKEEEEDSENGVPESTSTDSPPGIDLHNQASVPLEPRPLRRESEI
An asterisk follows results filed as active; i = inactive; . = no result shown; + = active, no number. Shown are actives, neighbours in structure and some others; about 2.3% of the full set was active somewhere.

SMILES	Rce1 inh	DNA FID counter	PfM18AAP inh	Kir21 inh
Cc1ccc(-c2csc(N)n2)s1	i	-2	15	0.35
COC(=O)[C@]1(C)N[C@H](c2ccc(SC3CCCCC3)c(OC)c2)[C@@H]2C(=O)N(C)C(=O)[C@@H]21	i	.	.	0.11
CCc1c(C)c2ccc(OC(C)C(=O)NC(Cc3c[nH]c4ccc(O)cc34)C(=O)O)c(C)c2oc1=O (configuration not stated)	i	-23	3	0.16
CCc1ccc(O)c(CNCCNCc2cc(CC)ccc2O)c1	i	.	.	-11*
CCN(CC)CCCNC(=O)c1cc(Nc2ccc(OC)cc2)nc2ccccc12	i	37	0	-1.8
COCCCNCCOc1ccc(C(C)(C)c2ccccc2)cc1	i	22	1	-13*
COc1ccc(CN(C)CC(=O)NC(C)c2ccccc2)cc1OC (configuration not stated)	i	3	2	-1.6
CCN(Cc1ccccc1)C1CCN(Cc2ccc(SC)cc2)CC1	i	17	0	-4.6*
COc1ccc(-c2nc3ncccc3o2)cc1NC(=O)c1cccs1	i	-31	4	-0.4
O=C(COC(=O)Cc1ccc(-c2ccccc2)cc1)NCc1ccccc1	i	-14	1	1.1
C/C(Cl)=C\Cn1c(O)c(N=NC(N)=S)c2cc(Br)ccc21	+	5	27	2.4
CCOc1ccc(CCNC(=O)COC(=O)c2ccc(C)s2)cc1OCC	i	-37	3	0.72
Cc1ccc2c(c1)N(C(=O)CCC(=O)NC1CCCCCC1)CCO2	i	-29	1	0.03
C=CCN1CCc2nc(N)sc2CC1	.	3	4	.
CSc1ccc(/C=N/Nc2nc(C)cc(C)n2)cc1	i	-7	1	-1.9
CC1=NNC(=O)/C1=C\c1cn(-c2ccccc2)nc1-c1ccccc1	i	-8	66*	-0.07
CCOC(=O)c1cc2c(ccn2-c2ccc(F)cc2)n1CC(=O)NC(C)(C)C	i	-14	-9	0.6
CCOC(=O)c1c(NC(=O)c2cccc(N3C(=O)CCC3=O)c2)sc(C)c1C	+	3	0	-0.25
COC(=O)c1ccc(COc2ccccc2/C=C(\C#N)C(=O)Nc2c(C)cccc2C)cc1	i	-7	4	-0.01
CC(C)NC(=O)C1CCCN(c2nnc(-n3cccc3)s2)C1 (configuration not stated)	i	-8	2	0.26
O=c1[nH]c2cc3c(cc2cc1CN(Cc1cccnc1)Cc1nnnn1Cc1ccco1)OCCO3	i	11	28*	-2
C[C@H]1COC2=C1C(=O)C(=O)c1c2ccc2c1CCCC2(C)C	i	-20	0	-5.4*
COC(=O)c1sc2cc(=O)n(-c3cccc(C(F)(F)F)c3)nc2c1O	i	-25	31*	1.3
CCOCCCNC(=O)c1ccc(/C=C2\Oc3ccccc3N(C)C2=O)cc1	i	-26	-11	0.11
COc1ccccc1C(=O)NCCCNC(=O)c1cccnc1	i	-8	-7	-0.51
SMILES	Rce1 inh	DNA FID counter	PfM18AAP inh	Kir21 inh
COc1cccc(/C=C/C(=O)OCC(=O)Nc2ccc(Cl)c(S(=O)(=O)N(C)C)c2)c1OC	+	-18	2	-0.95
CC1CCCC(NCC(O)COC(c2ccc(F)cc2)c2ccc(F)cc2)C1C (configuration not stated)	i	46*	20	-3.9
CC1(C)CC(=O)C=C(NNC(=O)c2ccccc2)C1	i	-6	41*	-0.72
COCCn1c(SCC(=O)NCC2CCCO2)nc2c(c1=O)SCC2 (configuration not stated)	i	-5	2	-0.08
COc1cc2c(cc1OC)CN(C(=O)CSc1nc3[nH]ncc3c(=O)n1-c1ccccc1)CC2	i	-24	31*	-0.42
CCOc1ccc(NC(=O)c2ccc(NS(=O)(=O)c3cccs3)cc2)cc1	.	-19	11	1.3
COc1cc(C2CC(=O)Nc3ccccc3S2)cc(OC)c1OC (configuration not stated)	i	89*	3	0
Cc1cc(C)cc(NC(=S)NCC2CCN(C(C)c3ccccc3)C2)c1 (configuration not stated)	i	24	-2	-4.9*
Cc1ccccc1OCCNc1cc(N2CC(C)NC(C)C2)ccc1[N+](=O)[O-] (configuration not stated)	i	39*	4	0.16
COc1cccc(NC(=O)c2ccc(NC(=O)C3CC(=O)OC34CCCCC4)cc2)c1 (configuration not stated)	i	-23	3	1.8
Cc1cccc(/C=N/NC(=O)c2ccc(Br)cc2)c1	+	-8	-5	0.32
O=C(c1cccc(Cl)c1)C1CCCN(C(=O)c2ccc3c(c2)OCO3)C1 (configuration not stated)	i	-40	8	-4.8*
Cc1cc(C)c(S(=O)(=O)NCc2ccc3c(c2)OCO3)c(C)c1	i	-24	-3	-1.1
O=c1c2ccccc2ncn1-c1ccc([N+](=O)[O-])cc1Cl	i	2	-5	-0.71
CC(NC(=O)/C(C#N)=C/c1ccc(Cl)c([N+](=O)[O-])c1)c1ccccc1 (configuration not stated)	+	10	2	-5.5*
Cc1cccc(NC(=O)COc2coc(CN3CCc4ccccc4C3)cc2=O)c1	i	.	.	-0.14
COCCCNCCCCOc1ccccc1-c1ccccc1	i	17	-10	-4.5*
O=c1cnnc(N/N=C/c2cccs2)[nH]1	i	-5	30*	1.6
Cc1ccc(S(=O)(=O)NNC(=O)c2cccnc2)cc1	.	5	14	-0.88
C=CCC(C)(NCc1ccccc1)c1ccc(C)cc1 (configuration not stated)	i	-5	4	-4.9*
CCCCn1c(=O)[nH]c(=O)c2c1nc(-c1ccc(OC)c(Br)c1)n2CC(C)C	+	-38	2	0.91
COc1ccc(C[C@H]2CN3C(=NC[C@@H]3Cc3ccccc3)N2CCNC(=O)c2ccc(C)c(Br)c2)cc1	i	16	-6	-4.2*
CCOC(=O)c1c(C2COc3ccccc3O2)csc1NC(=O)c1ccccc1 (configuration not stated)	+	1	-9	-0.19
O=c1c2cc(F)ccc2[nH]c(=S)n1Cc1ccc(F)cc1	i	2	4	-0.24
CCN(C(=O)CCc1nnc2ccc(NCc3ccco3)nn12)c1ccccc1	i	-29	29*	1.2
NC(=O)c1sc2nc(N3CCCCC3)c3c(c2c1N)CCCC3	+	-10	9	0.03
CC(C)OC(=O)CSc1nc(Cc2cccs2)nc2ccccc12	i	-28	4	-4.4*
Cn1c(NNC(=O)C(c2ccccc2)c2ccccc2)cc(=O)n(C)c1=O	i	1	-1	1
COc1ccc(Cl)cc1NC(=O)CCN1C(=O)C2C3CCC(C3)C2C1=O (configuration not stated)	i	-18	2	0.31
Cc1ccc(-c2cc3cccc[n+]3cc2-c2ccc(C)cc2)cc1	+	9	-13	-12*
